From PubChem BioAssay (NCATS)
Inconclusive results are not listed. Calls of active or inactive are those of the source. The call rests on the fitted dose curve; in most records, active means well fitted curve in the direction sought with a large enough effect; inconclusive means small, poorly fitted or top-dose-only effect, or another doubt; inactive means no such curve, though single readings can be large; an effect the other way counts as inactive or inconclusive. Where a SMILES comes first, the peptide text is derived from it.

How the values were obtained:
NIH3T3 = experiment: qHTS assay to identify novel small-molecules to repurpose for Merkel cell carcinoma treatment (AID 1296009); conditions: MCC and control cell lines, CellTiter-Glo viability, 72 h; at 44.8 µM (top of the series) unless noted; further: nearly all actives have a fitted effect of over 60% in size
Procedure, shortened: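 Cells were treated for 72 hr at 37 degree celsius with compounds in 8- or 11-point dose response. Viability was read by CellTiter-Glo luminescence, normalized to no-cell (cytotoxicity) and DMSO controls.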

C33A = experiment: Primary qHTS to identify gynecologic anti-cancer compounds using libraries of approved drugs and bioactive compounds (AID 1345084); conditions: Gynecologic cancer cell panel viability, ATPlite luminescence, 48 h; series mostly up to 57.5 µM; further: on the % scale 0 is the no-effect control and ±100 the full control effect; nearly all actives have a fitted effect of over 55% in size
Procedure, shortened: (§1)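 Five-concentration response, 48 h; readout is ATP-driven luciferase luminescence.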

CAOV3 = experiment: as above; conditions: Gynecologic cancer cell panel viability, ATPlite luminescence, 48 h; series mostly up to 57.5 µM
Procedure, shortened: as §1

CASKI = experiment: as above; conditions: Gynecologic cancer cell panel viability, ATPlite luminescence, 48 h; series mostly up to 57.5 µM
Procedure, shortened: as §1

Es-2 = experiment: as above; conditions: Gynecologic cancer cell panel viability, ATPlite luminescence, 48 h; series mostly up to 57.5 µM
Procedure, shortened: as §1

HeLa = experiment: as above; conditions: Gynecologic cancer cell panel viability, ATPlite luminescence, 48 h; series mostly up to 57.5 µM
Procedure, shortened: as §1

Hek293T = experiment: as above; conditions: Gynecologic cancer cell panel viability, ATPlite luminescence, 48 h, control line for the selectivity index; series mostly up to 57.5 µM
Procedure, shortened: as §1

JEG-3 = experiment: as above; conditions: Gynecologic cancer cell panel viability, ATPlite luminescence, 48 h; series mostly up to 57.5 µM
Procedure, shortened: as §1

OV90 = experiment: as above; conditions: Gynecologic cancer cell panel viability, ATPlite luminescence, 48 h; series mostly up to 57.5 µM
Procedure, shortened: as §1

PA-1 = experiment: as above; conditions: Gynecologic cancer cell panel viability, ATPlite luminescence, 48 h; series mostly up to 57.5 µM
Procedure, shortened: as §1

SKOV3 = experiment: as above; conditions: Gynecologic cancer cell panel viability, ATPlite luminescence, 48 h; series mostly up to 57.5 µM
Procedure, shortened: as §1

Tov-21-G = experiment: as above; conditions: Gynecologic cancer cell panel viability, ATPlite luminescence, 48 h; series mostly up to 57.5 µM
Procedure, shortened: as §1

Tov112D = experiment: as above; conditions: Gynecologic cancer cell panel viability, ATPlite luminescence, 48 h; series mostly up to 57.5 µM
Procedure, shortened: as §1

C=C1CC2C3(C)C=CC(=O)OC(C)(C)C3CC(OC(C)=O)C2(C)C2C(=O)OC(C)C(=O)C12C (configuration not stated)
inactive: outcome (NIH3T3) inactive [at 17.4 µM] | Potency (C33A) | Potency (CAOV3) | outcome (CASKI) | Potency (Es-2) | Potency (HeLa) | Potency (Hek293T) | Potency (JEG-3) | Potency (OV90) | Potency (PA-1) | Potency (SKOV3) | Potency (Tov-21-G) | Potency (Tov112D)

C/C=C/C=C/C1=C2C(=O)C3(C)C4C(C(=O)CC(O)/C=C/C)=C(O1)C1(C)C2C2(C)OC1(O)C4(C)OC23O (configuration not stated)
inactive: outcome (NIH3T3) inactive [at 17.4 µM] | Potency (C33A) | Potency (CAOV3) | outcome (CASKI) | Potency (Es-2) | Potency (HeLa) | Potency (Hek293T) | Potency (JEG-3) | Potency (OV90) | Potency (PA-1) | Potency (SKOV3) | Potency (Tov-21-G) | Potency (Tov112D)

C[C@@H]1O[C@@H](OC(=O)Cc2ccccc2)[C@H](O)[C@H](O)[C@H]1O
inactive: outcome (NIH3T3) | Potency (C33A) | Potency (CAOV3) | outcome (CASKI) | Potency (Es-2) | Potency (HeLa) | Potency (Hek293T) | Potency (JEG-3) | Potency (OV90) | Potency (PA-1) | Potency (SKOV3) | Potency (Tov-21-G) | Potency (Tov112D)

CC[C@H](C)[C@H](NC(=O)[C@H](Cc1ccc(O)cc1)NC(=O)[C@@H](N)C(C)C)C(=O)N[C@@H](Cc1cnc[nH]1)C(=O)N1CCC[C@H]1C(=O)N[C@@H](Cc1ccccc1)C(=O)O
inactive: outcome (NIH3T3) inactive [at 4.96 µM] | activity change, negative = cytotoxicity (C33A) 19.1% [at 6.55 µM] | activity change, negative = cytotoxicity (CAOV3) 20.7% [at 6.55 µM] | activity change, negative = cytotoxicity (CASKI) -0.165% [at 6.55 µM] | activity change, negative = cytotoxicity (Es-2) 0.0528% [at 6.55 µM] | activity change, negative = cytotoxicity (HeLa) 25.4% [at 6.55 µM] | activity change, negative = cytotoxicity (Hek293T) 1.27% [at 6.55 µM] | activity change, negative = cytotoxicity (JEG-3) 1.86% [at 6.55 µM] | activity change, negative = cytotoxicity (OV90) -1.9% [at 6.55 µM] | activity change, negative = cytotoxicity (PA-1) 4.28% [at 6.55 µM] | activity change, negative = cytotoxicity (SKOV3) 16.8% [at 6.55 µM] | activity change, negative = cytotoxicity (Tov-21-G) 1.06% [at 6.55 µM] | activity change, negative = cytotoxicity (Tov112D) 12.4% [at 6.55 µM]

C/C=C1/CC2C(=O)Nc3cc(O)c(OC)cc3C(=O)N2C1 (configuration not stated)
inactive: outcome (NIH3T3) | Potency (C33A) | Potency (CAOV3) | outcome (CASKI) | Potency (Es-2) | Potency (HeLa) | Potency (Hek293T) | Potency (JEG-3) | Potency (OV90) | Potency (PA-1) | Potency (SKOV3) | Potency (Tov-21-G) | Potency (Tov112D)

O=C(O)Cc1cn([C@@H]2OC[C@@H](O[C@@H]3O[C@H](CO)[C@@H](O)[C@H](O)[C@H]3O)[C@H](O)[C@H]2O[C@@H]2O[C@H](CO)[C@@H](O)[C@H](O)[C@H]2O)c2ccccc12
inactive: outcome (NIH3T3) inactive [at 17.4 µM] | Potency (C33A) | Potency (CAOV3) | outcome (CASKI) | Potency (Es-2) | Potency (HeLa) | Potency (Hek293T) | Potency (JEG-3) | Potency (OV90) | Potency (PA-1) | Potency (SKOV3) | Potency (Tov-21-G) | Potency (Tov112D)

Cc1onc(-c2c(Cl)cccc2Cl)c1CC(=O)NCc1ccc(OCC(F)(F)F)nc1
inactive: outcome (NIH3T3) | Potency (C33A) | Potency (CAOV3) | outcome (CASKI) | Potency (Es-2) | Potency (HeLa) | Potency (Hek293T) | Potency (JEG-3) | Potency (OV90) | Potency (PA-1) | Potency (SKOV3) | Potency (Tov-21-G) | Potency (Tov112D)

C/C=C1\[C@H](O[C@@H]2O[C@H](CO)[C@@H](O)[C@H](O)[C@H]2O)OC=C(C(=O)O)[C@H]1CC(=O)OCCc1ccc(O)cc1
inactive: outcome (NIH3T3) inactive [at 17.4 µM] | Potency (C33A) | Potency (CAOV3) | outcome (CASKI) | Potency (Es-2) | Potency (HeLa) | Potency (Hek293T) | Potency (JEG-3) | Potency (OV90) | Potency (PA-1) | Potency (SKOV3) | Potency (Tov-21-G) | Potency (Tov112D)

CC[C@H]1OC(=O)[C@H](C)[C@@H](O[C@H]2C[C@@](C)(OC)[C@@H](O)[C@H](C)O2)C(C)[C@@H](O[C@@H]2O[C@H](C)C[C@H](N(C)C)[C@H]2O)[C@](C)(O)C[C@@H](C)CN(C)[C@H](C)[C@@H](O)[C@]1(C)O (some centres not stated)
inactive: outcome (NIH3T3) | Potency (C33A) | Potency (CAOV3) | outcome (CASKI) | Potency (Es-2) | Potency (HeLa) | Potency (Hek293T) | Potency (JEG-3) | Potency (OV90) | Potency (PA-1) | Potency (SKOV3) | Potency (Tov-21-G) | Potency (Tov112D)

O=C(O)C(Cc1ccccc1)NC(=O)C1CCCN1 (stereo not drawn) (H-Pro-Phe-OH; configuration not given here)
inactive: outcome (NIH3T3) | Potency (C33A) | Potency (CAOV3) | outcome (CASKI) | Potency (Es-2) | Potency (HeLa) | Potency (Hek293T) | Potency (JEG-3) | Potency (OV90) | Potency (PA-1) | Potency (SKOV3) | Potency (Tov-21-G) | Potency (Tov112D)

C=C1C2CCC3CC2(CC(O)C2(O)C1CC(OC1OC(CO)C(O)C(O)C1O)C2(C)C)CC3(C)O (configuration not stated)
inactive: outcome (NIH3T3) inactive [at 17.4 µM] | Potency (C33A) | Potency (CAOV3) | outcome (CASKI) | Potency (Es-2) | Potency (HeLa) | Potency (Hek293T) | Potency (JEG-3) | Potency (OV90) | Potency (PA-1) | Potency (SKOV3) | Potency (Tov-21-G) | Potency (Tov112D)

CC(C)C(O)(CO)CCO[C@@H]1O[C@H](CO[C@H]2OC[C@](O)(CO)[C@H]2O)[C@@H](O)[C@H](O)[C@H]1O (some centres not stated)
inactive: outcome (NIH3T3) inactive [at 17.4 µM] | Potency (C33A) | Potency (CAOV3) | outcome (CASKI) | Potency (Es-2) | Potency (HeLa) | Potency (Hek293T) | Potency (JEG-3) | Potency (OV90) | Potency (PA-1) | Potency (SKOV3) | Potency (Tov-21-G) | Potency (Tov112D)

Cc1cn(-c2cc(NC(=O)c3ccc(C)c(Nc4nccc(-c5cnccn5)n4)c3)cc(C(F)(F)F)c2)cn1
inactive: outcome (NIH3T3) | Potency (C33A) | Potency (CAOV3) | outcome (CASKI) | Potency (Es-2) | Potency (HeLa) | Potency (Hek293T) | Potency (JEG-3) | Potency (OV90) | Potency (PA-1) | Potency (SKOV3) | Potency (Tov-21-G) | Potency (Tov112D)

COc1cccc(OC)c1-c1ccc(C[C@H](NC(=O)c2c(Cl)cccc2Cl)C(=O)O)cc1
inactive: outcome (NIH3T3) | Potency (C33A) | Potency (CAOV3) | outcome (CASKI) | Potency (Es-2) | Potency (HeLa) | Potency (Hek293T) | Potency (JEG-3) | Potency (OV90) | Potency (PA-1) | Potency (SKOV3) | Potency (Tov-21-G) | Potency (Tov112D)
